# Targets with a hit are over-represented here; the source holds about 8,800 in all. About 0.5% of all pairs of compound and target were hits. A number with no mark means an inactive call.
# Assays:
# Test in all cases: log2 fold change, soluble protein after heating vs DMSO (PISA); higher = thermal stabilisation; K562 lysate, 10 uM; active = over 0.2 and 3.5 SD of the protein, either way, in both replicates (recomputed)
# [1] = compound: C#Cc1cccc(Nc2ncnc3cc(OCCOC)c(OCCOC)cc23)c1 [erlotinib]
# Procedure, shortened: (§1)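 A 30 min treatment with 10 μM compound was applied to crude K562 extract at 1 mg/mL protein in PBS pH 7.4 with 1 mM MgCl2. Heating for 3 min spanned 48°C-58°C, after which aliquots were pooled, adjusted to 0.5% NP-40 at 4°C and spun at 21,000xg for 90 min. TMTpro 16plex LC-MS/MS of the supernatant, with channel sums equalised, gave values recorded as log-two fold change in thermal stability against solvent controls, from duplicates.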
# [2] = compound: C/C(=N\NC(=O)C1=CC(=CC=C1)S(=O)(=O)N2CCOCC2)/C3=C(C=CC(=C3)Cl)O
# Procedure, shortened: as §1
# [3] = compound: C1=CC(=CC=C1C2=NC3=C(N2)C=C(C=C3)C(=O)N)OC4=CC=C(C=C4)Cl
# Procedure, shortened: as §1
# [4] = compound: C1=CC2=C(C=CC(=C2)/C=C\3/C(=O)NC(=NCC4=CC=CS4)S3)N=C1
# Procedure, shortened: as §1
# [5] = compound: C1=CC2=NC=CN=C2C=C1/C=C/3\C(=O)NC(=O)S3
# Procedure, shortened: as §1
# [6] = compound: C1=CC=C(C=C1)C2=NC(=C(N2)C3=CC=NC=C3)C4=CC(=C(C=C4)Cl)O
# Procedure, shortened: as §1
# [7] = compound: C1=CC=C2C(=C1)C3=NNC4=CC=CC(=C43)C2=O
# Procedure, shortened: as §1
# [8] = compound: C1CCN(C1)C(=O)NC2=CC=CC(=C2)NC3=NC=C(C(=N3)NCCC4=CN=CN4)Br
# Procedure, shortened: as §1
# [9] = compound: C1CN(CCC1(CC2=CC=C(C=C2)Cl)N)C3=NC=NC4=C3C=CN4
# Procedure, shortened: as §1
# [10] = compound: C1COCCN1CCN2C3=CC=CC=C3N=C2NC(=O)C4=CC(=CC=C4)[N+](=O)[O-] [IRAK-1-4 Inhibitor I]
# Procedure, shortened: as §1
# [11] = compound: C=CC(=O)N1CCC[C@@H](n2nc(-c3ccc(Oc4ccccc4)cc3)c3c(N)ncnc32)C1 [ibrutinib]
# Procedure, shortened: as §1
# [12] = compound: CC(=O)c1cnc2ccc(-c3cc(Cl)c(O)c(Cl)c3)nc2c1N[C@H]1CC[C@H](CN(C)C)CC1
# Procedure, shortened: as §1
# [13] = compound: CC(C)(C)Cn1c(N)nc2ccc(-c3[nH]c(C(C)(C)C)nc3-c3ccc(F)cc3)nc21 [ralimetinib]
# Procedure, shortened: as §1
# [14] = compound: CC(C)(O)CC(=O)NCCn1ccc2ncnc(Nc3ccc(Oc4cccc(C(F)(F)F)c4)c(Cl)c3)c21
# Procedure, shortened: as §1
# [15] = compound: CC(C)C1=C2N=C(C=C(N2N=C1)NCC3=CC=CC=C3)NCCCCCCN
# Procedure, shortened: as §1
# [16] = compound: CC1=C(C(CC(=O)N1)C2=CC=C(C=C2)C(F)(F)F)C(=O)NC3=C(C=C4C(=C3)C=NN4)F
# Procedure, shortened: as §1
# [17] = compound: CC1=C(C2=C(C=C1)C(=O)C3=CC=CC=C3N2CCCN)C
# Procedure, shortened: as §1
# [18] = compound: CC1=C(C=C(C=C1)NC(=O)C2=CC(=CC=C2)C(C)(C)C#N)NC3=CC4=C(C=C3)N=CN(C4=O)C
# Procedure, shortened: as §1
# [19] = compound: CC1=C(C=C(C=C1)NC(=O)C2=CC(=CC=C2)N(C)C)NC(=O)C3=CC=C(C=C3)O
# Procedure, shortened: as §1
# [20] = compound: CC1=CC=C(C=C1)SC2=C3C=C(SC3=CN=C2)C(=O)N
# Procedure, shortened: as §1
# Sequence of UniProt Q9UBD5 (Q9UBD5 whole entry, looked up): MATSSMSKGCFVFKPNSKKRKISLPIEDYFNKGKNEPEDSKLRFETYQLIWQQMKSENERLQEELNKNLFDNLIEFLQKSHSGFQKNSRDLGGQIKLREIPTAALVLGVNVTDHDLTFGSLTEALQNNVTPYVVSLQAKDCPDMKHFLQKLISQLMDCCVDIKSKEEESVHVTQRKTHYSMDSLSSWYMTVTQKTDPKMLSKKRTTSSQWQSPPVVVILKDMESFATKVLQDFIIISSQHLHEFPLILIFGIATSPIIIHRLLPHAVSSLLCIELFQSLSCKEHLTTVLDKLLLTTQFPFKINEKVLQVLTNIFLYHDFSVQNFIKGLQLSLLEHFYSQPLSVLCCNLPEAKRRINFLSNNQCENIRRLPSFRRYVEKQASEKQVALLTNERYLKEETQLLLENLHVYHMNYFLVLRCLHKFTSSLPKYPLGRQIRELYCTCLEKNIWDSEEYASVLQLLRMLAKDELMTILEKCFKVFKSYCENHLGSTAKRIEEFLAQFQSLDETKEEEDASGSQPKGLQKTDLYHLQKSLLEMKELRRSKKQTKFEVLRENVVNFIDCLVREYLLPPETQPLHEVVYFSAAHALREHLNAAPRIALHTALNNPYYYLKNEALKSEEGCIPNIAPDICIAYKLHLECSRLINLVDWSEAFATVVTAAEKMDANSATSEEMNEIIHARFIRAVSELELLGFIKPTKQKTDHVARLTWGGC
# Sequence of UniProt Q9NQR4 (Q9NQR4 whole entry, looked up): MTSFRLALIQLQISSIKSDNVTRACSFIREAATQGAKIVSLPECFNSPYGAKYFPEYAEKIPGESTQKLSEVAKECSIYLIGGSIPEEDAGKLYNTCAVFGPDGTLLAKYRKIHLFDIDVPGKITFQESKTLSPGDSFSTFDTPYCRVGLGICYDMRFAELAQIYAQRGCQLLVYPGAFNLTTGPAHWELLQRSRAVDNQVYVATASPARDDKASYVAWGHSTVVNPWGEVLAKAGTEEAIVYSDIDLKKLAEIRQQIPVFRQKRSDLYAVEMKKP
# Sequence of UniProt Q86XI2 (Q86XI2 whole entry, looked up): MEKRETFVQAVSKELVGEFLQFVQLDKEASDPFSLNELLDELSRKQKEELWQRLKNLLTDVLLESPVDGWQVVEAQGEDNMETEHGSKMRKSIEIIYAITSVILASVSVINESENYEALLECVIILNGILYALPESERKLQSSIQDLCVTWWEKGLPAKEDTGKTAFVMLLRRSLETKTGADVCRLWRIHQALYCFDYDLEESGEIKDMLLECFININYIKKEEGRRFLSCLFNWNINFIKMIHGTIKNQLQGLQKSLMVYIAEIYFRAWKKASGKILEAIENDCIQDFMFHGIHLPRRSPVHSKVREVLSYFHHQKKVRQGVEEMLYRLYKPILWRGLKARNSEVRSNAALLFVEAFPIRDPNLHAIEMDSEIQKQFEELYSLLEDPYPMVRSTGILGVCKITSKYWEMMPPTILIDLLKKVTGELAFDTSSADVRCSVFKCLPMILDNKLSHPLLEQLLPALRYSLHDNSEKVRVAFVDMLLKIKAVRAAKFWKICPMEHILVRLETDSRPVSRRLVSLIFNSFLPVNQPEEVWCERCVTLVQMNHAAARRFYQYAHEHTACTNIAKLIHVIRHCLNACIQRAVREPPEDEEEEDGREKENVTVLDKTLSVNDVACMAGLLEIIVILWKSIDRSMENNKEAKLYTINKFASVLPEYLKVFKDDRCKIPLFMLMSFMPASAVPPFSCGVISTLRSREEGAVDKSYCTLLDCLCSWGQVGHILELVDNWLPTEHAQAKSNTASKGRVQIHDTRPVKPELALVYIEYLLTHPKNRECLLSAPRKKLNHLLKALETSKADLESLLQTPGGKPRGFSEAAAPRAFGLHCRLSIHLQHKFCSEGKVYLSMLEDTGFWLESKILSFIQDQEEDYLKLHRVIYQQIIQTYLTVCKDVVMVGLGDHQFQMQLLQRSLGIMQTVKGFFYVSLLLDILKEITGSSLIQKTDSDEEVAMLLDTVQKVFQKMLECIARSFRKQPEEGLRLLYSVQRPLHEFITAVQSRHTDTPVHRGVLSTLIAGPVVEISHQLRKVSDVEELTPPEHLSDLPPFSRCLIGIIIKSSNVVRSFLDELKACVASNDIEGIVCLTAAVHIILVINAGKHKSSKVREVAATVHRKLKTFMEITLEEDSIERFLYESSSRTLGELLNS
# Sequence of UniProt Q9H857 (Q9H857 whole entry, looked up): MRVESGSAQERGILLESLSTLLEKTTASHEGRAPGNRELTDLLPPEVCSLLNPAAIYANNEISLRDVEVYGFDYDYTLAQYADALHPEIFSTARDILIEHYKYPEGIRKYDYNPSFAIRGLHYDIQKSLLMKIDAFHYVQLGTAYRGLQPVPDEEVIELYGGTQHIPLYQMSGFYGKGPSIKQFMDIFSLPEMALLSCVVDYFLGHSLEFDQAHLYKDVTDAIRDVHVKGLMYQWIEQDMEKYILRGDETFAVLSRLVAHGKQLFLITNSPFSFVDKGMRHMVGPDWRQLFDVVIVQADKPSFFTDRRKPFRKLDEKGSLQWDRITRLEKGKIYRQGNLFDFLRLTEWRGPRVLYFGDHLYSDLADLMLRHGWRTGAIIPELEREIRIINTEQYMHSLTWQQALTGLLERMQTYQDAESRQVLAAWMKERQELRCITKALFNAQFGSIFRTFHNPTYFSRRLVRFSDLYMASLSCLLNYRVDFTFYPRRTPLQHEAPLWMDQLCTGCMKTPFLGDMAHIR
# Sequence of UniProt Q13469 (Q13469 whole entry, looked up): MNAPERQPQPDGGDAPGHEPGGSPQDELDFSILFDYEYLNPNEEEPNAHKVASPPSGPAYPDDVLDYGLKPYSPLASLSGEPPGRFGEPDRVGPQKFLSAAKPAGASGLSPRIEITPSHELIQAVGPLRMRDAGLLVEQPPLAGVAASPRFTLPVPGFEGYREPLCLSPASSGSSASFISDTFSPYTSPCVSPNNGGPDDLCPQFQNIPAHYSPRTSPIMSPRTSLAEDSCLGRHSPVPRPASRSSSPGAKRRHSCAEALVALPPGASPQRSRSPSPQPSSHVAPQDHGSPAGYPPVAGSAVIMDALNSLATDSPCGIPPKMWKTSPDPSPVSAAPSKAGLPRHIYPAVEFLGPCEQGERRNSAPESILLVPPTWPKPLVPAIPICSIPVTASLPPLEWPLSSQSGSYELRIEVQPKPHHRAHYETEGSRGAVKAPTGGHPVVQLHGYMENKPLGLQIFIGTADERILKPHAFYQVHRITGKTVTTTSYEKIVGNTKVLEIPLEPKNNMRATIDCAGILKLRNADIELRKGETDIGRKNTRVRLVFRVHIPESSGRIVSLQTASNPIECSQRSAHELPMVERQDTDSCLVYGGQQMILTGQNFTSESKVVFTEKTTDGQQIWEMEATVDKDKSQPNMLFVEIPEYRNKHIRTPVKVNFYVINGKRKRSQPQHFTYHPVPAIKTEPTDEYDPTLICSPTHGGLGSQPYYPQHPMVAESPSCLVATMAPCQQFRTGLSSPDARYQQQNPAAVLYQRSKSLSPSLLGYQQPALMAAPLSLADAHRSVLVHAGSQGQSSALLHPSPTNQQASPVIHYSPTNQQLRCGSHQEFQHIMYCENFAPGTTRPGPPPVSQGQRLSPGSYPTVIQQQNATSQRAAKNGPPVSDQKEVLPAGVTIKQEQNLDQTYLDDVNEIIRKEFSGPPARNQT
# Sequence of UniProt Q13330 (Q13330 whole entry, looked up): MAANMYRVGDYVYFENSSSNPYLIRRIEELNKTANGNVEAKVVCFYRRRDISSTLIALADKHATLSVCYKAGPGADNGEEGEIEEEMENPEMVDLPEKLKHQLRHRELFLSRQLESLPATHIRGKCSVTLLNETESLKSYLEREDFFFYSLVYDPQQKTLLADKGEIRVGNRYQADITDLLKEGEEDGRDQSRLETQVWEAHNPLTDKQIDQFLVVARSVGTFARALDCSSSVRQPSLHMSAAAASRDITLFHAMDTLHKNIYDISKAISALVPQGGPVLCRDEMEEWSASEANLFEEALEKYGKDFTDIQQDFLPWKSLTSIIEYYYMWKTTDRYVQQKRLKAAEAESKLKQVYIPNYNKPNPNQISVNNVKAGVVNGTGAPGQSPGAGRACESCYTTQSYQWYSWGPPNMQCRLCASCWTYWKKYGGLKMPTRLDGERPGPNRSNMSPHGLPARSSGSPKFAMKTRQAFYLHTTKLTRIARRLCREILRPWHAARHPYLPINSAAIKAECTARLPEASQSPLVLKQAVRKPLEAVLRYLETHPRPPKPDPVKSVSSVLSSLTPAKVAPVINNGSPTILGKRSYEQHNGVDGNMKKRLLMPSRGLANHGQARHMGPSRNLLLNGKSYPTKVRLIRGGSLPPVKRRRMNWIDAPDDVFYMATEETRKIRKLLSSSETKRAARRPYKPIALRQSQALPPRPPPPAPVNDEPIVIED
# Sequence of UniProt Q9BTX1 (Q9BTX1 whole entry, looked up): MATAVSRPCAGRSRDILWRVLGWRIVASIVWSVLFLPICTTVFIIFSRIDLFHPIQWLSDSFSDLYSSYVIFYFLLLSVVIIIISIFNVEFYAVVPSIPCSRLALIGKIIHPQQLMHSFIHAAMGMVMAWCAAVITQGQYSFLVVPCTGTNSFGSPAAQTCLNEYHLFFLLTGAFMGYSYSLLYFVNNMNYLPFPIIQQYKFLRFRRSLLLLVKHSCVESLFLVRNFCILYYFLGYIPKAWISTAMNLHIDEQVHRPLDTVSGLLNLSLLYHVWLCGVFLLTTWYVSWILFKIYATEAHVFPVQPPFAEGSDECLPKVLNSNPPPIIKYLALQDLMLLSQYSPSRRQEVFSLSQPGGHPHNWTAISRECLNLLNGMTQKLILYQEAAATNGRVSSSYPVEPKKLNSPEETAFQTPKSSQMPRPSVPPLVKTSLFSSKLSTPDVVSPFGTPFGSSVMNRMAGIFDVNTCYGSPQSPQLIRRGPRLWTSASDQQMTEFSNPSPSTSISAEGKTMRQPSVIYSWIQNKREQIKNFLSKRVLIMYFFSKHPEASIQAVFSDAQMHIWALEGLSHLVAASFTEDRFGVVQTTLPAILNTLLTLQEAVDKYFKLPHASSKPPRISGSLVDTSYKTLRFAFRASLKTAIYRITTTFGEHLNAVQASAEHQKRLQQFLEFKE
Target,log2 fold change [1],log2 fold change [2],log2 fold change [3],log2 fold change [4],log2 fold change [5],log2 fold change [6],log2 fold change [7],log2 fold change [8],log2 fold change [9],log2 fold change [10],log2 fold change [11],log2 fold change [12],log2 fold change [13],log2 fold change [14],log2 fold change [15],log2 fold change [16],log2 fold change [17],log2 fold change [18],log2 fold change [19],log2 fold change [20]
NOA1 (UniProt Q8NC60),0.001,0.003,-0.007,-0.051,-0.024,0.033,-0.088,0.07,-0.046,-0.032,-0.024,-0.025,0.002,0.034,0.005,-0.064,-0.02,0.002,-0.001,0.02
ORC3 isoform 2 (UniProt Q9UBD5),-0.006,-0.048,-0.046,0.004,0.053,-0.011,-0.045,-0.015,-0.007,-0.008,-0.034,0.007,0.034,-0.05,0.008,0.048,-0.036,0.003,0.029,-0.012
NARS2 (UniProt Q96I59),-0.027,-0.034,-0.045,0.031,0.022,-0.021,-0.04,0.027,-0.027,-0.088,0.01,0.009,0.009,0.003,-0.001,0.017,-0.024,-0.007,0.045,0.038
NT5DC2 isoform 2 (UniProt Q9H857),0.027,0.008,0.068,0.03,0.505 (active),-0.059,0.04,-0.015,0.036,0.002,0,-0.066,-0.015,-0.026,0,-0.002,-0.015,0.008,0.04,-0.025
OAT (UniProt P04181),-0.006,-0.074,-0.04,0.023,0.007,-0.017,-0.038,-0.033,0.008,0.018,-0.007,0.013,0.009,0.002,0,-0.045,-0.018,-0.006,0.034,-0.009
NBEAL2 (UniProt Q6ZNJ1),0.032,0.011,-0.031,0.038,0.017,-0.004,-0.032,-0.012,0.024,-0.01,-0.048,0.011,0.023,-0.047,0.003,0.036,-0.011,0.047,0.06,-0.013
NCAPG2 (UniProt Q86XI2),0.023,-0.026,-0.019,0.001,0.006,-0.004,-0.026,0.023,-0.016,0.004,0.012,-0.029,0.018,0.006,-0.009,0.015,0.05,-0.017,0.001,-0.002
NARF (UniProt Q9UHQ1),0.005,0.006,0.042,0.007,-0.005,0.004,0.004,-0.009,-0.021,-0.009,0.004,0.044,-0.007,-0.013,-0.013,-0.007,-0.011,-0.013,-0.008,-0.113
NIT2 (UniProt Q9NQR4),-0.048,0.001,0.014,0.009,0.007,-0.03,0.032,-0.006,0.015,0.067,0.026,0.014,-0.038,-0.041,0.014,0.017,0.014,0.017,0.019,0
NBN (UniProt O60934),-0.026,0.068,0.051,-0.004,-0.024,0.013,-0.044,-0.005,0.013,0.007,0.016,-0.003,0.014,0.01,-0.016,-0.007,-0.015,-0.021,0.022,-0.016
NFATC2 (UniProt Q13469),0.002,0.067,0.014,0.032,-0.016,0.002,-0.144,-0.018,-0.049,0.033,0.012,0.039,-0.022,-0.061,0.026,0.004,-0.018,-0.026,0.033,-0.031
NCAPD2 (UniProt Q15021),0.011,0.011,-0.005,0.032,-0.009,-0.016,-0.025,-0.007,-0.005,-0.001,-0.019,-0.019,0.03,-0.012,-0.031,0.022,-0.003,0.016,0.036,-0.005
MTA1 (UniProt Q13330),0.006,0,0.013,0.017,-0.036,0,-0.035,0.002,-0.008,0.015,-0.018,-0.025,0.001,0.006,-0.007,-0.004,0,-0.008,0.034,-0.018
PARG (UniProt Q86W56),0.009,-0.013,-0.062,0.008,-0.011,0.004,-0.013,0.003,-0.011,0.048,0.013,0.01,0.017,-0.011,-0.025,-0.017,-0.028,0.021,0.061,0.005
NDC1 (UniProt Q9BTX1),-0.002,0.015,0.026,0.047,0.031,-0.005,-0.077,0.013,0.024,0.026,0.009,-0.02,0.007,-0.012,-0.013,-0.009,-0.031,0.032,0.007,0.072
OARD1 (UniProt Q9Y530),0.002,-0.1,0.008,0.028,-0.019,-0.015,-0.031,-0.036,0.041,-0.01,-0.013,0.003,0.003,0.002,-0.01,-0.027,-0.046,0.032,0.035,0.011

# Source: the supplement of paper PMC10849652
